Assay results reported in PubChem BioAssay AID1510 (The Scripps Research Institute Molecular Screening Center, 2009).
Hit rate of the full screen: of about 220,000 compounds, about 570 (0.26%) were called active. Cut-off read from the data, not from the text of the source: active = inhibition above about 29%; inactive = the rest. For the sample, actives were picked, then their nearest neighbours and some compounds at random.

These compounds were tested against Sphingosine 1-phosphate receptor 4 (Homo sapiens) (UniProt O95977) (assay: S1P4 receptor antagonists, primary screen, cell-based (AID 1510;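 note: 0% = wells stimulated with agonist and 100% = vehicle wells without agonist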)). Conditions: S1P4-expressing cells, antagonist mode, reporter read-out; at 4.98 µM; active compounds read high.
Sphingosine 1-phosphate receptor 4 (Homo sapiens), sequence (O95977 whole entry, looked up): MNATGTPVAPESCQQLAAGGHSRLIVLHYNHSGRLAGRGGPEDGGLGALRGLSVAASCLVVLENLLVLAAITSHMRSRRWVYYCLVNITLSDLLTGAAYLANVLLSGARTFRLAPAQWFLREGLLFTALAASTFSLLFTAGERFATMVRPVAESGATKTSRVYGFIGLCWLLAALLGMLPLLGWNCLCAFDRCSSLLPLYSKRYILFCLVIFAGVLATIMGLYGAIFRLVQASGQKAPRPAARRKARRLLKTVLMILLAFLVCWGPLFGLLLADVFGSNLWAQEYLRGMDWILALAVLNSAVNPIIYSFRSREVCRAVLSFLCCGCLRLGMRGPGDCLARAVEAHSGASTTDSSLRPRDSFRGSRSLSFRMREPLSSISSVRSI

Structure (SMILES)	inhibition
Cc1nc([N+](=O)[O-])cn1CC(=O)Nc1ccc2c(c1)OCO2	-4.57% (inactive)
CC(C)NC(=O)NCCCCCCS(C)=O (centres undefined)	-8.38% (inactive)
O=C(NCCOc1ccccc1Cl)C(=O)Nc1ccccc1	-2.25% (inactive)
Cc1nn(CC#N)c(=O)n1N(C)c1ncc(C(F)(F)F)cc1Cl	-4.17% (inactive)
CC(C(=O)NC1CCCC1)N(c1ccc(Oc2ccccc2)cc1)S(C)(=O)=O (centres undefined)	-5.41% (inactive)
CC(=O)Nc1ccc(S(=O)(=O)Nc2nccc(/C=C/c3ccccc3F)n2)cc1	-21.4% (inactive)
CC(NCc1ccccc1OC1CCCC1)c1ccccc1 (centres undefined)	27.7% (inactive)
COC(=O)c1ccc(S(=O)(=O)NCc2ccccc2)n1C	-20.7% (inactive)
O=C(COC(=O)c1cc([N+](=O)[O-])ccc1NCc1ccccc1)NC1CCCCC1	-5.39% (inactive)
COCc1cc(=O)oc2cc(NS(=O)(=O)c3ccc(C)cc3)ccc12	13.1% (inactive)
COc1ccc(NC(=S)NCCNC(C)=O)cc1	4.01% (inactive)
O=C(CC(O)(C(F)(F)F)C(F)(F)F)Nc1ccc(Cl)c(Cl)c1	33.2% (active)
Cc1ccc2cc(/C=N/Nc3ccc(C(=O)O)cc3)c(Cl)nc2c1	4.36% (inactive)
O=C(Nc1nc2ccc([N+](=O)[O-])cc2s1)c1ccncc1	-29% (inactive)
O=C(Nc1nnc(CCN2CCCCC2)s1)c1cccc(Cl)c1	6.03% (inactive)
CSc1cccc(NC(=O)C2CCCN2S(=O)(=O)c2ccc3c(c2)CCC(=O)N3)c1 (centres undefined)	-15% (inactive)
CCn1nnnc1SCC(=O)c1ccc(C)cc1C	-2.87% (inactive)
CC(C)c1ccc(NC(=O)CCN2C(=O)c3ccc([N+](=O)[O-])cc3C2=O)cc1	-5.92% (inactive)
CCOc1ncccc1C(=O)N(C)CC(=O)Nc1ccc(F)cc1	-7.65% (inactive)
Cc1c(NC(=O)c2coc(=O)c(Br)c2)c(=O)n(-c2ccccc2)n1C	-7.02% (inactive)
Fc1ccc(Nc2nnns2)cc1	-8.7% (inactive)
O=C(Nc1ccccc1Cl)/C(Cl)=C(\Cl)S(=O)c1ccccc1 (centres undefined)	98.4% (active)
COc1ccc(NC(=S)Nc2ccccc2Cl)cn1	-10.6% (inactive)

Structure (SMILES)	inhibition
CCC(C)(C)NC(=O)C(c1ccc(O)cc1)N(C(=O)Cn1nnc2ccccc21)c1ccc(NC(C)=O)cc1 (centres undefined)	-9.34% (inactive)
COc1ccc(CCCc2nnc(SCc3nc4ccccc4c(=O)[nH]3)n2C)cc1	3.12% (inactive)
COC(=O)C1=C(Nc2ccc(C)cc2)C=C(C)C(C(=O)OC)C1c1ccc(F)cc1 (centres undefined)	-18% (inactive)
CCOc1ccc(S(=O)(=O)Nc2ccncc2)c(C)c1C	8.19% (inactive)
COc1ccc(Nc2nc(-c3ccccc3)cs2)cc1	-20.3% (inactive)
O=C1c2cccc3c([N+](=O)[O-])ccc(c23)C(=O)N1CC1CCCO1 (centres undefined)	77.4% (active)
CC(=O)c1c(-c2ccccc2)c2ccccc2[nH]c1=O	-27.5% (inactive)
Cn1nnnc1NCc1ccc(Cl)c(Cl)c1	4.37% (inactive)
O=C(Nc1ccccc1)c1nnsc1S(=O)(=O)c1ccc(Cl)cc1	93.8% (active)
CCNC(=O)COC(=O)CCNC(=O)c1cccc(C)c1	-16.4% (inactive)
CC(C)(C)NC(=O)C(=O)NCc1ccncc1	-14.6% (inactive)
Nc1c(C(=O)O)cnn1-c1ccccc1	-7.33% (inactive)
COc1ccc(NC(=O)c2cn(-c3ccccc3)nc2SC)cc1	-1.4% (inactive)
Cc1ccc(CCC(=O)Nc2ncc(Cc3cc(Cl)ccc3Cl)s2)o1	-6.95% (inactive)
Cc1nc2ccccc2n1CC(=O)N/N=C/c1cccs1	-34.3% (inactive)
C/C(=N\NC(=O)c1nc(C)cc(C)n1)c1ccccc1	4.33% (inactive)
Nc1nnc(SCC(=O)Nc2ccc3nc(SCC(=O)Nc4ccccc4)sc3c2)s1	-10.8% (inactive)
CCOc1ccc(C(CCc2ccccc2)NC(=O)c2ccc(OC)c(OC)c2)cc1OCC (centres undefined)	0.03% (inactive)
Cc1cc(C(=O)Nc2c(C)n(C)n(-c3ccccc3)c2=O)cs1	-8.59% (inactive)
CCCCCCCC(=O)NC(Nc1ccccc1OC)C(Cl)(Cl)Cl (centres undefined)	8.46% (inactive)
CC(=O)Oc1c(C(=O)c2nnc(C)o2)c(=O)n(Cc2ccccc2)c2ccccc12	-3.21% (inactive)
Cc1ccc(C2CCN(C(=S)Nc3cccc(Cl)c3)C2)cc1 (centres undefined)	3.99% (inactive)
CC1CC(C)CN(S(=O)(=O)c2cccc(C(=O)N3C(=O)c4cccc(N)c4C3=O)c2)C1 (centres undefined)	37.9% (active)

Structure (SMILES)	inhibition
Cc1cccc(NC(=O)c2ccc([N+](=O)[O-])o2)c1	47.9% (active)
Cc1cc(C(C)(C)C)oc1C(=O)N(CC(=O)NC1CCCC1)Cc1ccc(Cl)cc1	-6.52% (inactive)
Cc1ccc(SC(CC(=O)c2ccc(C(C)(C)C)cc2)C(=O)O)cc1 (centres undefined)	26% (inactive)
CC(=O)c1cc(C#N)c(N2CC(C)OC(C)C2)nc1C (centres undefined)	-33.6% (inactive)
COC(=O)c1ccccc1NC(=O)C1CCN(S(=O)(=O)c2cc(OC)ccc2OC)CC1	-24.9% (inactive)
O=C(O)/C=C/c1ccc2c(c1)OCCO2	-7.83% (inactive)
Cn1c(CCC(=O)OCC(=O)NCc2ccccc2Cl)nc(=O)c2ccccc21	-5.53% (inactive)
O=C1N(c2ccccc2)C(=Nc2ccccc2)SC12CC2	1.83% (inactive)
Cc1cc(NC(=O)CSCc2ccccc2C)no1	-4.86% (inactive)
CCOc1ccc2nc(C(=O)N3CCCC(C)C3)sc2c1 (centres undefined)	14.6% (inactive)
O=C(Cc1ccc(-c2ccccc2)cc1)NC(c1ccccc1)c1ccccc1	-5.23% (inactive)
Cc1cc(-c2cccs2)nc(-n2cccc2)n1	-8.93% (inactive)
CN(C)C(=O)CSc1n[nH]c(-c2ccco2)n1	-22.7% (inactive)
O=C(/C=C/c1ccc(Cl)cc1Cl)c1cccnc1	47.2% (active)
CCCCCC(O)c1cccc(OCc2ccc3ccccc3n2)c1 (centres undefined)	-14.6% (inactive)
Cc1cc(C)cc(Oc2nc3c(C)cccn3c(=O)c2/C=C(\C#N)C(=O)NC2CCS(=O)(=O)C2)c1 (centres undefined)	-10.8% (inactive)
O=C(Cc1cccs1)N(CC1CCCO1)C1(C(=O)NC2CCCCC2)CCCCC1 (centres undefined)	-13.5% (inactive)
COc1ccc(/C=N/NC(=O)Nc2ccc3nsnc3c2)c(OC)c1	9.36% (inactive)
Brc1ccc(-c2nn[nH]n2)cc1	11.9% (inactive)
CC(C)Sc1nnc([C@H](Cc2ccccc2)NC(=O)OC(C)(C)C)o1	-0.59% (inactive)
Cc1cc(C)cc(OCC(=O)O/N=C(\N)Cc2ccc([N+](=O)[O-])cc2)c1	-5.5% (inactive)
CCOC(=O)Cc1ncccc1C(=O)Nc1ccc(OC(F)(F)F)cc1	-25.3% (inactive)
O=C(Nc1ccccc1Cc1ccccc1)c1ccc2c(c1)SC1=NS(=O)(=O)CCN12	-10.9% (inactive)
